Results published in the supplement of paper PMC6411743.
± gives the standard deviation of the averaged measurements. Of roughly 6,500 targets only a part is listed; those with the largest changes were picked by preference.

Tests used:
Experiment in all cases: NP40-soluble protein abundance relative to vehicle (solubility fold change) (ratio); higher = more soluble protein in presence of ATP
LAGE3 = molecular target: T1, LAGE3 (UniProt Q14657)
T1 sequence (whole entry): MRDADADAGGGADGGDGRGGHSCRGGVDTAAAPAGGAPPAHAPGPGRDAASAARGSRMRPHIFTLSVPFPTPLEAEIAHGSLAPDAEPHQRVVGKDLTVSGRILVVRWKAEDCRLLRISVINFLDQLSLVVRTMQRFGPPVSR
How it was run: (§1)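 Jurkat crude lysate (Dounce-homogenised) was treated with eight concentrations from 0.1 to 10 mM for 10 min at room temperature, then 3 min at 37 °C. It was solubilised with 0.8% NP40 and benzonase (60 min, 4 °C) and ultracentrifuged, and the supernatant was TMT-labelled for LC-MS/MS. Intensities were vsn-normalised, and the value is the fold change against the NP40-processed vehicle per replicate, from three independent experiments.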

NHLRC2 = molecular target: T2, NHLRC2 (UniProt Q8NBF2)
T2 sequence (whole entry): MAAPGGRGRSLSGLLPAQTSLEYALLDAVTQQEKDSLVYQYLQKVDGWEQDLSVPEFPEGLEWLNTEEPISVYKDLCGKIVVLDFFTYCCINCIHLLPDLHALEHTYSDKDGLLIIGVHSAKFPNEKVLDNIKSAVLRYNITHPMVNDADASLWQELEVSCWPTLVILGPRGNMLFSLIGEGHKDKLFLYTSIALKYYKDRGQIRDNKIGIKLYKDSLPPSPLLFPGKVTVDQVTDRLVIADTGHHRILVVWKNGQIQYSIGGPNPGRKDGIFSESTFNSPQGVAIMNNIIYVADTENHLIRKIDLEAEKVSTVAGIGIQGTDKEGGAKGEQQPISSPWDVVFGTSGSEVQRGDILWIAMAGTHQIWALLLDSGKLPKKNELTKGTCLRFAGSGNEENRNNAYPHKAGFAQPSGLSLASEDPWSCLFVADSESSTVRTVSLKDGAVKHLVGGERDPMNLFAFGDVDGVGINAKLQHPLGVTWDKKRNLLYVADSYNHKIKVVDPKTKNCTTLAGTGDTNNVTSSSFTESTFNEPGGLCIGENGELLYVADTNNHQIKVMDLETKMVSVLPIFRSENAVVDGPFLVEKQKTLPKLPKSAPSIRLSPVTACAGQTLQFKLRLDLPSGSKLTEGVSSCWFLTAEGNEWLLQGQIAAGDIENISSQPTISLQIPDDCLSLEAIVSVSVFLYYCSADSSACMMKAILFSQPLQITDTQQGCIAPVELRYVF
How it was run: as §1

PSMD6 = molecular target: T3, PSMD6 (UniProt Q15008)
T3 sequence (whole entry): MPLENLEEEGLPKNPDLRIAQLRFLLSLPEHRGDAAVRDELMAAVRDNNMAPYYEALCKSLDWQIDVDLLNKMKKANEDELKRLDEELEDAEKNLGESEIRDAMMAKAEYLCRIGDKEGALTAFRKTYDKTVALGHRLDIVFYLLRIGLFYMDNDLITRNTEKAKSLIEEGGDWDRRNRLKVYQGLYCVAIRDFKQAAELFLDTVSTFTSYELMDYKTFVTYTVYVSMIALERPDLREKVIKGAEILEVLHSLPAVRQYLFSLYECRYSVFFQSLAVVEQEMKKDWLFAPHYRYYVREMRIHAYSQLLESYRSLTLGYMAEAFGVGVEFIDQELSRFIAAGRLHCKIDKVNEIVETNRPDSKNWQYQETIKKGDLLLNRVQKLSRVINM
How it was run: as §1

[1] = molecular target: T4, UniProt Q12805|Q12805-2|Q12805-3|Q12805-4
T4 sequence (whole entry): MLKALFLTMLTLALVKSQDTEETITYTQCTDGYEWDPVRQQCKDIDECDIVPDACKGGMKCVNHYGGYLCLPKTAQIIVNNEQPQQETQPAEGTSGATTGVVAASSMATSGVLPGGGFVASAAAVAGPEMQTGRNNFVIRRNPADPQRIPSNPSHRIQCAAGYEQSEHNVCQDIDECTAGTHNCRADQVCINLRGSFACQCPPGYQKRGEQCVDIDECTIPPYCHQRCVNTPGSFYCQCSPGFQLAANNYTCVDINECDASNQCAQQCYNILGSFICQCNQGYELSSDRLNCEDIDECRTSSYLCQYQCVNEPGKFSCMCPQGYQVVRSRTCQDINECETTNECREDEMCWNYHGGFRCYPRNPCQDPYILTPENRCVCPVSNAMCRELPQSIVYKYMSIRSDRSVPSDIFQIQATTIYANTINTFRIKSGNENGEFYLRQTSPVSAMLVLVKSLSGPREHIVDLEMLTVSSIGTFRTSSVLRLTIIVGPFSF
How it was run: as §1

UniProt Q53H96|Q53H96-2 = molecular target: T5, UniProt Q53H96|Q53H96-2
T5 sequence (whole entry): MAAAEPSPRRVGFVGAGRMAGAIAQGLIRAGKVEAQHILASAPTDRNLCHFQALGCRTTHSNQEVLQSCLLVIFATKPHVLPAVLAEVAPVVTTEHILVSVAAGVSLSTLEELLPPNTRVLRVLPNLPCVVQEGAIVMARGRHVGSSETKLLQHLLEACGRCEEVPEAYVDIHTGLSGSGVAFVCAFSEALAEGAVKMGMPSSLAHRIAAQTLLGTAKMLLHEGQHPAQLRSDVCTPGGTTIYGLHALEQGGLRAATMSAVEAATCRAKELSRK
How it was run: as §1

UniProt Q8N6R0 = molecular target: T6, UniProt Q8N6R0
T6 sequence (whole entry): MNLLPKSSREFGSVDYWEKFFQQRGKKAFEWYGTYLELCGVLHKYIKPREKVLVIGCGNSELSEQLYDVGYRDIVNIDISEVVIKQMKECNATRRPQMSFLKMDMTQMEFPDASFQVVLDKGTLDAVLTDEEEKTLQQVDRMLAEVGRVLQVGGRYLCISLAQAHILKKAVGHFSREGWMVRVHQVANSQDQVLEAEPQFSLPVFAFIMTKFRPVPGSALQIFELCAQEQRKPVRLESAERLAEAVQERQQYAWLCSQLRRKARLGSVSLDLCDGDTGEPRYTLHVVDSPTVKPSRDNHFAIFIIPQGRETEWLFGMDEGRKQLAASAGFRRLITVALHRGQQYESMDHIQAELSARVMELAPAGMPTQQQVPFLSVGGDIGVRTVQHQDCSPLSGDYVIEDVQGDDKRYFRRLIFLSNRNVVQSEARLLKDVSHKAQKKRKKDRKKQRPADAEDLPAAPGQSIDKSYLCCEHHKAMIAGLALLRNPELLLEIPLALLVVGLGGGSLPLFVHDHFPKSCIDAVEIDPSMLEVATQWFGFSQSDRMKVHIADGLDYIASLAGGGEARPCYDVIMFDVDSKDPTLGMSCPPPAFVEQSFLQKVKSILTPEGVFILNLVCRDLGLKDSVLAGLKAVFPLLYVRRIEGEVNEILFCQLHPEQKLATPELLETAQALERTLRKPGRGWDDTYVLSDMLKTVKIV
How it was run: as §1

**Q.** What does the source list for `Nc1ncnc2c1ncn2[C@@H]1O[C@H](COP(=O)(O)OP(=O)(O)OP(=O)(O)O)[C@@H](O)[C@H]1O` [adenosine triphosphate]?
**A.** NP40-soluble protein abundance (LAGE3; concentration: 1mM): 0.907 ± 0.071; NP40-soluble protein abundance (LAGE3; concentration: 2mM): 0.909 ± 0.073; NP40-soluble protein abundance (LAGE3; concentration: 4mM): 0.901 ± 0.029; NP40-soluble protein abundance (LAGE3; concentration: 6mM): 0.881 ± 0.072; NP40-soluble protein abundance (LAGE3; concentration: 8mM): 0.903 ± 0.034; NP40-soluble protein abundance (LAGE3; concentration: 10mM): 0.882 ± 0.011; NP40-soluble protein abundance (NHLRC2; concentration: 1mM): 1.01 ± 0.078; NP40-soluble protein abundance (NHLRC2; concentration: 2mM): 0.994 ± 0.096; NP40-soluble protein abundance (NHLRC2; concentration: 4mM): 0.979 ± 0.091; NP40-soluble protein abundance (NHLRC2; concentration: 6mM): 0.976 ± 0.12; NP40-soluble protein abundance (NHLRC2; concentration: 8mM): 0.985 ± 0.1; NP40-soluble protein abundance (NHLRC2; concentration: 10mM): 0.983 ± 0.09; NP40-soluble protein abundance (PSMD6; concentration: 1mM): 0.959 ± 0.015; NP40-soluble protein abundance (PSMD6; concentration: 2mM): 0.9 ± 0.021; NP40-soluble protein abundance (PSMD6; concentration: 4mM): 0.893 ± 0.022; NP40-soluble protein abundance (PSMD6; concentration: 6mM): 0.889 ± 0.048; NP40-soluble protein abundance (PSMD6; concentration: 8mM): 0.921 ± 0.032; NP40-soluble protein abundance (PSMD6; concentration: 10mM): 0.886 ± 0.025; NP40-soluble protein abundance ([1]; concentration: 1mM): 1.03 ± 0.091; NP40-soluble protein abundance ([1]; concentration: 2mM): 1.04 ± 0.052; NP40-soluble protein abundance ([1]; concentration: 4mM): 1.06 ± 0.075; NP40-soluble protein abundance ([1]; concentration: 6mM): 1 ± 0.088; NP40-soluble protein abundance ([1]; concentration: 8mM): 1.05 ± 0.023; NP40-soluble protein abundance ([1]; concentration: 10mM): 1.04 ± 0.025; NP40-soluble protein abundance (UniProt Q53H96|Q53H96-2; concentration: 1mM): 1.04 ± 0.076; NP40-soluble protein abundance (UniProt Q53H96|Q53H96-2; concentration: 2mM): 1.06 ± 0.1; NP40-soluble protein abundance (UniProt Q53H96|Q53H96-2; concentration: 4mM): 1.09 ± 0.08; NP40-soluble protein abundance (UniProt Q53H96|Q53H96-2; concentration: 6mM): 1.01 ± 0.14; NP40-soluble protein abundance (UniProt Q53H96|Q53H96-2; concentration: 8mM): 1.03 ± 0.11; NP40-soluble protein abundance (UniProt Q53H96|Q53H96-2; concentration: 10mM): 1.03 ± 0.1; NP40-soluble protein abundance (UniProt Q8N6R0; concentration: 1mM): 1.04 ± 0.096; NP40-soluble protein abundance (UniProt Q8N6R0; concentration: 2mM): 1 ± 0.081; NP40-soluble protein abundance (UniProt Q8N6R0; concentration: 4mM): 1.05 ± 0.072; NP40-soluble protein abundance (UniProt Q8N6R0; concentration: 6mM): 0.979 ± 0.085; NP40-soluble protein abundance (UniProt Q8N6R0; concentration: 8mM): 1.05 ± 0.075; NP40-soluble protein abundance (UniProt Q8N6R0; concentration: 10mM): 1.01 ± 0.053
